# This is part of a sample that, as a whole, favours compounds with a hit. Of some 83,000 tested, about 20% had one in any assay.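 The endpoint reported here, percent growth, reads 100 for growth as untreated, 0 for no net growth and -100 for all cells dead.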 Values without a mark were called inactive. Calls of active or inactive are those of the source. How the source made its calls: active means growth percent below 10; inactive means the rest.
# Legend:
# Assay in all cases: NCI-60 one-dose screen, 48 h (100 = growth as untreated, 0 = no growth, -100 = all killed)
# [1] = tested on: SK-MEL-2 melanoma; details: 10 µM unless noted
# [2] = tested on: SN12C renal; details: 10 µM unless noted
# [3] = tested on: UO-31 renal; details: 10 µM unless noted
# [4] = tested on: TK-10 renal; details: 10 µM unless noted
# [5] = tested on: ACHN renal; details: 10 µM unless noted
# [6] = tested on: CAKI-1 renal; details: 10 µM unless noted
# [7] = tested on: A498 renal; details: 10 µM unless noted
# [8] = tested on: CCRF-CEM leukemia; details: 10 µM unless noted
# [9] = tested on: MOLT-4 leukemia; details: 10 µM unless noted
# [10] = tested on: SR leukemia; details: 10 µM unless noted
# [11] = tested on: RPMI-8226 leukemia; details: 10 µM
# [12] = tested on: OVCAR-8 ovarian; details: 10 µM unless noted
# [13] = tested on: OVCAR-5 ovarian; details: 10 µM unless noted
# [14] = tested on: OVCAR-4 ovarian; details: 10 µM unless noted
# [15] = tested on: SK-OV-3 ovarian; details: 10 µM
# [16] = tested on: IGROV1 ovarian; details: 10 µM unless noted
# [17] = tested on: OVCAR-3 ovarian; details: 10 µM unless noted
# [18] = tested on: HS 578T breast; details: 10 µM unless noted
# [19] = tested on: NCI/ADR-RES ovarian; details: 10 µM unless noted
SMILES,growth [1],growth [2],growth [3],growth [4],growth [5],growth [6],growth [7],growth [8],growth [9],growth [10],growth [11],growth [12],growth [13],growth [14],growth [15],growth [16],growth [17],growth [18],growth [19]
Fc1ccccc1Nc1ccc2nnc(-c3ccncc3)n2n1,92.8%,103%,88%,114%,99.6%,102%,95.6%,96.1%,98.8%,89.4%,95.4%,103%,97.3%,107%,107%,105%,108%,105%,99.2%
Cc1nn2c(-c3nc4ccc(Cl)cc4[nH]3)c(-c3ccc(F)cc3)nc2s1,105%,106%,86.9%,97.1%,102%,94.8%,76.8%,72%,72.6%,72%,–,87.7%,98.5%,115%,107%,–,110%,–,96.4%
CCOC(=O)c1c(Cl)c2c(n1Cc1cc(OC)cc(OC)c1)-c1oncc1CCC2,44.6%,38.9%,44.6%,55.1%,48.3%,31.3%,-13% (active),7.48% (active),30%,4.7% (active),9.5% (active),38.9%,49.5%,–,27.5%,–,-17.6% (active),29.6%,8.44% (active)
O=C1C(Br)=C(c2ccccc2)C(=O)C(Br)=C1c1ccccc1,99.6%,95.2%,77.9%,102%,92.2%,94%,67.3%,31.9%,52.7%,71.1%,99.2%,91.9%,96.7%,90%,95.4%,105%,110%,97.2%,103%
COc1ccc(C(=O)C2=CC(=O)C(=O)C2)cc1OC,101%,109%,91.5%,98.7%,103%,97.4%,94.3%,95.3%,101%,94.3%,98.7%,113%,98.2%,109%,104%,99.3%,108%,110%,99.5%
O=C1/C(=C/c2ccc(F)cc2)CN(Cc2cn(CCNc3ccnc4cc(Cl)ccc34)nn2)C/C1=C\c1ccc(F)cc1,-63.7% (active),-75% (active),-95.8% (active),-20.3% (active),-100% (active),1.43% (active),-79.3% (active),–,-18.4% (active),-23.7% (active),-31% (active),-5.64% (active),-57.6% (active),23.3%,-27.1% (active),0.407% (active),-39.7% (active),18.2%,4.23% (active)
O=C1Nc2ccc(Cl)cc2/C1=N/N=C(c1ccccc1)c1ccccc1,103%,93.7%,63.9%,111%,87.5%,63%,–,92.7%,93.3%,101%,92.9%,96%,96.2%,85.8%,–,77.4%,105%,97.3%,98%
Clc1ccccc1Nc1ccc2nnc(-c3ccncc3)n2n1,100%,87%,89.5%,76.8%,96.6%,86.1%,72.8%,79.1%,89.6%,–,96.2%,101%,106%,–,121%,–,110%,99.6%,105%
C[C@]1(CO)C[C@@H](O)C[C@]2(C)[C@@H]1CC[C@@]13C[C@@H]4[C@@H](C[C@H]12)[C@]4(C)C3,102%,99.1%,83.9%,103%,97.7%,89.5%,–,116%,108%,–,114%,105%,97.6%,104%,–,106%,113%,102%,105%
COc1cc(/C=N/NC(=O)c2cnn3c2NC(c2ccccc2)C3)cc(OC)c1OC (centres undefined),47.6%,87.4%,68.9%,85.7%,80.2%,42.1%,–,79.7%,–,–,96.7%,90.7%,87.2%,82.5%,–,54.7%,10.4%,65.2%,82.9%
CCN(C(=O)c1ccc2c3c(cccc13)C=C2)c1ccccc1,84.9%,94.7%,82.9%,110%,100%,88.7%,90.2%,104%,88.6%,–,96.7%,91.2%,90.5%,106%,96%,102%,112%,120%,93.2%
COC1(OC)C2(Cl)C=C(c3ccccc3)C1(Cl)C(Cl)=C2Cl (centres undefined),87%,104%,70%,106%,108%,92.7%,105%,91%,–,–,–,93.8%,101%,88.6%,90.3%,90%,107%,116%,98.9%
COc1nc2c(cc1S(=O)(=O)c1ccccc1)CCc1c-2cnn1-c1ccccc1,83.4%,77.9%,-65.3% (active),67.9%,71.1%,58.2%,54.6%,68.6%,–,45.4%,–,76.4%,81.1%,76.7%,87.2%,79.6%,88.9%,85.2%,80.8%
Cc1nc2cc(Nc3nc(Nc4ccc(F)cc4)nc(N4CCN(C)CC4)n3)ccc2n1Cc1ccccc1,-20.5% (active),34.9%,-29% (active),-12.1% (active),9.69% (active),18.6%,29.2%,-7.07% (active),–,-21.6% (active),-40.2% (active),11.6%,42.9%,-7.19% (active),68.7%,24.6%,-35.6% (active),-19.4% (active),43.1%
Nc1nc(N)c(N=Nc2c(Br)cc(S(N)(=O)=O)cc2Br)c(N)n1,94.9%,103%,98%,122%,114%,99%,96.4%,88.3%,–,34.5%,106%,98.4%,109%,124%,108%,105%,73.1%,95.1%,107%
COc1ccc(/C=N/OCC(O)CN2CCC(O)CC2)cc1OC1CCCC1 (centres undefined),105%,103%,88.6%,106%,104%,95.4%,–,113%,106%,112%,110%,109%,101%,100%,–,107%,114%,108%,104%
Cc1nc2cc(Nc3nc(NCCO)nc(Nc4ccc(F)cc4)n3)ccc2n1Cc1ccccc1,122%,91.1%,78.8%,133%,98.3%,100%,66.2%,1.93% (active),–,14.9%,14.2%,80%,114%,95.3%,105%,88.9%,90.2%,107%,97.7%

# Source: PubChem BioAssay (NCI)
